Measurements as given in ChEMBL document CHEMBL3988442, “University of Dundee, Small-Polar-MMV Screening Library” (2021).
Where “and” joins values, the source holds several entries; their conditions need not be identical. Equal values may be shown once. For some of these results: Results with a measured potency or affinity are listed apart.

Assays:
Design in all cases: scale not given: direction of the effect not stated beside the values
[1] = biological target: Protein translocase subunit SecA (Escherichia coli (strain K12)) (UniProt P10408); experiment: Assay to Identify E. coli SecA ATPase Inhibitors; format: functional; conditions: 30 µM
Protein translocase subunit SecA (Escherichia coli (strain K12)), sequence (P10408 whole entry): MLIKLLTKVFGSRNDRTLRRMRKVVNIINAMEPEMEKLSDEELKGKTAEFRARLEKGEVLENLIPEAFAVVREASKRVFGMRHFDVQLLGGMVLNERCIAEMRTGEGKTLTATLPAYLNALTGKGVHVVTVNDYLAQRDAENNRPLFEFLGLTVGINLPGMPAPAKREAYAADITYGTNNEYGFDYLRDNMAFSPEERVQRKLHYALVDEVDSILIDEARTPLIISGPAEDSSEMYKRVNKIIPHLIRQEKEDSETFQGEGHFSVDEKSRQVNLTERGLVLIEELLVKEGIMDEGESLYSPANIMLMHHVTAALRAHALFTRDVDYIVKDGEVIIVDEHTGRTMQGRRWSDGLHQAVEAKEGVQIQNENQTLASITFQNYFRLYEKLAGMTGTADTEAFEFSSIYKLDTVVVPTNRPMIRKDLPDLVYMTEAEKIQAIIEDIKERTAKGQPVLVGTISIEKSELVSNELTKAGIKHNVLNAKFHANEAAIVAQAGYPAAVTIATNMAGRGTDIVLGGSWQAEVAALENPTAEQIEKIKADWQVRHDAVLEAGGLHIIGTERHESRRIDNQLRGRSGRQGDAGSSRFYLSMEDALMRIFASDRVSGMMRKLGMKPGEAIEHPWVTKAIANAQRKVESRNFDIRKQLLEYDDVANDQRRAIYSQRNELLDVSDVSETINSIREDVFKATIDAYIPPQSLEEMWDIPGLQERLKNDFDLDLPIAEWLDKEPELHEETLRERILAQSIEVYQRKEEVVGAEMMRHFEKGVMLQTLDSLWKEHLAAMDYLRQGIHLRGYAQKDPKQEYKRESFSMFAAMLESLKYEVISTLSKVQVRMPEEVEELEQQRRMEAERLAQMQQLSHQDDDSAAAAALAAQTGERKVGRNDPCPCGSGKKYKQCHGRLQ

[2] = biological target: T1, Ubiquitin-activating enzyme e1, putative (Leishmania donovani (strain BPK282A1)) (UniProt E9BSI1); experiment: Leishmania donovani Ubiquitin Activating Enzyme (LdE1); format: functional; conditions: 30 µM
T1 sequence (whole entry): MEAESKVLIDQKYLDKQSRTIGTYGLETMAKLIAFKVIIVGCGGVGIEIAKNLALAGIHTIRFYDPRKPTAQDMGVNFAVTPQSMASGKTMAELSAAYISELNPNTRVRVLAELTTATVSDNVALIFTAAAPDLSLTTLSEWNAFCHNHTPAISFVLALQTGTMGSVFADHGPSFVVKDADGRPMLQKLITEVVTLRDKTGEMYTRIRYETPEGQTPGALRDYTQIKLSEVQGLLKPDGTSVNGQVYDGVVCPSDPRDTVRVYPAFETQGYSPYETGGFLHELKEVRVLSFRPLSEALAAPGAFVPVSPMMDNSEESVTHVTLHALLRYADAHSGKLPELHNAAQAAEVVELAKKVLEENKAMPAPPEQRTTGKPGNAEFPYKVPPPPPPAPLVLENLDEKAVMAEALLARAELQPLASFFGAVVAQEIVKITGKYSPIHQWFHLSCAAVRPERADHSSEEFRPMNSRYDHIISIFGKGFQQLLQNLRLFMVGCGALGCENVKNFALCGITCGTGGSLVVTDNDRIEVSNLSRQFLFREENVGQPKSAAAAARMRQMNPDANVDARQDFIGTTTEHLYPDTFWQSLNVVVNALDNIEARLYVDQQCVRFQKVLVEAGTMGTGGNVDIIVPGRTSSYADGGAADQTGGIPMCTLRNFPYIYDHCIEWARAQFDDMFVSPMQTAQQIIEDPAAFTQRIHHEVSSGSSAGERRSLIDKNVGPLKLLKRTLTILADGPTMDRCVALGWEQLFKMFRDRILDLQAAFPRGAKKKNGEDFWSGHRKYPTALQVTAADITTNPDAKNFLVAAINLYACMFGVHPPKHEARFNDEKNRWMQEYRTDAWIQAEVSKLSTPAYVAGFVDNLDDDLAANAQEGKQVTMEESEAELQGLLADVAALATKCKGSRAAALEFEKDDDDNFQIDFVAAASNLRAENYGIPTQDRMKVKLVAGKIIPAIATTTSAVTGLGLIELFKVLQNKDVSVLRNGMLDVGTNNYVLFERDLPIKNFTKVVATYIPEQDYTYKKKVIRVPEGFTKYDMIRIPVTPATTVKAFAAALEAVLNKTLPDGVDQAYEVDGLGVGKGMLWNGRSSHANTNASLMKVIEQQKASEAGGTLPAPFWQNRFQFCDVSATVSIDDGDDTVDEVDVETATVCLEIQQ

[3] = biological target: AMP-activated protein kinase, AMPK (Homo sapiens) (UniProt P54646+O43741+P54619+Q9UGJ0+Q9Y478+Q13131+Q9UGI9); experiment: AMP-dependent Kinase enzyme assay. An in vitro enzyme assay that detects ADP turnover that is directly proportional to AMPK activity. This uses naive AMPK that is activated during the assay with MK-8722; format: functional; conditions: 30 µM
[4] = biological target: Sialic acid-binding Ig-like lectin 9 (Homo sapiens) (UniProt Q9Y336); experiment: Hs-Siglec9 ALPHAscreen SOP 20170721; conditions: 10 µM
Sialic acid-binding Ig-like lectin 9 (Homo sapiens), sequence (Q9Y336 whole entry): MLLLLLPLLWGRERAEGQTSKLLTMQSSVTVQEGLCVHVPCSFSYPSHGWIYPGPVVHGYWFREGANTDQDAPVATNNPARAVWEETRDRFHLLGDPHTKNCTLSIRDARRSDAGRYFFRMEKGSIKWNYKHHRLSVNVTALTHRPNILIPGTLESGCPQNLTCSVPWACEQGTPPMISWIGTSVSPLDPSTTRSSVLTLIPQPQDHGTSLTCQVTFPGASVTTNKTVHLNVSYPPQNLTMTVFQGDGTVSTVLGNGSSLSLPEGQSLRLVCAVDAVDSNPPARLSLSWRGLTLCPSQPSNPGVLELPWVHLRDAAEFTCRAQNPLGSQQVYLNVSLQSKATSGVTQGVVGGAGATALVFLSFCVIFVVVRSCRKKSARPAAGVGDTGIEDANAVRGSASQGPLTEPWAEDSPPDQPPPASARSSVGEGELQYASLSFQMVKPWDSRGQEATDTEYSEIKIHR

Trypanosoma cruzi = experiment: Trypanosoma cruzi phosphomannomutase and mannose-1-phosphate guanylyltransferase assay; format: functional; conditions: 10 µM
[5] = biological target: T2, Arginase-2, mitochondrial (Homo sapiens) (UniProt P78540); experiment: in vitro enzyme assay to detect the production of urea directly proportional to the activity of Arginase II; format: functional; conditions: 33.3 µM; also: in the data most compounds retested in dose-response had high values
T2 sequence (whole entry): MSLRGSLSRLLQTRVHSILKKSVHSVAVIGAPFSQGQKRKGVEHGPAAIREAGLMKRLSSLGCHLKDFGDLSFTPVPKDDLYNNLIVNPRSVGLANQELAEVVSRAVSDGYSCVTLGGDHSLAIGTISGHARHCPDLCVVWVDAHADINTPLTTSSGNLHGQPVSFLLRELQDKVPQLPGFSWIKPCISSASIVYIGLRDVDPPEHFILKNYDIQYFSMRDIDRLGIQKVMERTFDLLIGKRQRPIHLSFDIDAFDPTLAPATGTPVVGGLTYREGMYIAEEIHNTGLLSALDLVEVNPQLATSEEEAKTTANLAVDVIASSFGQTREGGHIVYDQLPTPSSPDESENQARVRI

[6] = biological target: T3, Proteasome subunit beta (Trypanosoma cruzi) (UniProt O96673); experiment: Trypanosoma cruzi proteasome chymotrypsin-like activity (TcProtChymo) assay.; also: in the data most compounds retested in dose-response had high values; format: functional; conditions: 9.37 µM
T3 sequence (whole entry): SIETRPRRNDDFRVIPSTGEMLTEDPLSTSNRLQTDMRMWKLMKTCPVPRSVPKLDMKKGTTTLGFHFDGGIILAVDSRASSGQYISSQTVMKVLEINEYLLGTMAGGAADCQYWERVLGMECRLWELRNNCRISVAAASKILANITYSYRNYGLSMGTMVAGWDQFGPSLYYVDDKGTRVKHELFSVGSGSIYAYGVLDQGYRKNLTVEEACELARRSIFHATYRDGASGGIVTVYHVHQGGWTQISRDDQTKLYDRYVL

Homo sapiens = organism: Homo sapiens; experiment: To identify inhibition of the IFN signalling (Jak-Stat) pathway via expression of an eGFP reporter gene under the control of an IFN-stimulated response element (ISRE) containing MxA promoter.; format: functional; conditions: 30 µM
[7] = biological target: T4, Tyrosyl-tRNA synthetase, putative (Trypanosoma cruzi (strain CL Brener)) (UniProt Q4DSP6); experiment: Trypanosoma cruzi tyrosyl tRNA synthetase (TcYRS) _High Tyrosine SOP; format: functional; conditions: 30 µM; also: in the data most compounds retested in dose-response had high values
T4 sequence (whole entry): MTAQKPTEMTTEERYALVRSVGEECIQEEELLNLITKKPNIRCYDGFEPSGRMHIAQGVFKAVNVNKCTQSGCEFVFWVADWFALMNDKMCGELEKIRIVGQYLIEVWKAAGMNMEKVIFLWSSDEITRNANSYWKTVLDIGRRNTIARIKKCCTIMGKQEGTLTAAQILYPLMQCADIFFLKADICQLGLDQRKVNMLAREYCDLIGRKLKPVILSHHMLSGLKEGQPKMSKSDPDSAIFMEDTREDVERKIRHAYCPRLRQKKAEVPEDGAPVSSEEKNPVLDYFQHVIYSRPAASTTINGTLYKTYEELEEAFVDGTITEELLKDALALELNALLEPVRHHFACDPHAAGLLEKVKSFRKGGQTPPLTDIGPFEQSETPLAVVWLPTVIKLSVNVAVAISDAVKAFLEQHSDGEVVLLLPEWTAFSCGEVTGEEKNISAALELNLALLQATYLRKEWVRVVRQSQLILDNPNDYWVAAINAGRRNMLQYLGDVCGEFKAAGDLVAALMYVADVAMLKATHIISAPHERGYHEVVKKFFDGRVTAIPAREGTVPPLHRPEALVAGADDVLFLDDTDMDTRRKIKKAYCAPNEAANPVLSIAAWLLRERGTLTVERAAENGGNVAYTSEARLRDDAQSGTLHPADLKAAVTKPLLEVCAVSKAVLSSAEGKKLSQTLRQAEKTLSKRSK

[8] = biological target: T4, Tyrosyl-tRNA synthetase, putative (Trypanosoma cruzi (strain CL Brener)); experiment: Trypanosoma cruzi tyrosyl tRNA synthetase (TcYRS) SOP; format: functional; conditions: 30 µM
[9] = biological target: Chromo domain-containing protein 1 (Saccharomyces cerevisiae (strain ATCC 204508 / S288c) (Baker's yeast)) (UniProt P32657); experiment: ScCHD-1 Enzyme Inhibition Assay; format: functional; conditions: 30 µM; also: in the data most compounds retested in dose-response had high values
Chromo domain-containing protein 1 (Saccharomyces cerevisiae (strain ATCC 204508 / S288c) (Baker's yeast)), sequence (P32657 whole entry, the tested form may be a part): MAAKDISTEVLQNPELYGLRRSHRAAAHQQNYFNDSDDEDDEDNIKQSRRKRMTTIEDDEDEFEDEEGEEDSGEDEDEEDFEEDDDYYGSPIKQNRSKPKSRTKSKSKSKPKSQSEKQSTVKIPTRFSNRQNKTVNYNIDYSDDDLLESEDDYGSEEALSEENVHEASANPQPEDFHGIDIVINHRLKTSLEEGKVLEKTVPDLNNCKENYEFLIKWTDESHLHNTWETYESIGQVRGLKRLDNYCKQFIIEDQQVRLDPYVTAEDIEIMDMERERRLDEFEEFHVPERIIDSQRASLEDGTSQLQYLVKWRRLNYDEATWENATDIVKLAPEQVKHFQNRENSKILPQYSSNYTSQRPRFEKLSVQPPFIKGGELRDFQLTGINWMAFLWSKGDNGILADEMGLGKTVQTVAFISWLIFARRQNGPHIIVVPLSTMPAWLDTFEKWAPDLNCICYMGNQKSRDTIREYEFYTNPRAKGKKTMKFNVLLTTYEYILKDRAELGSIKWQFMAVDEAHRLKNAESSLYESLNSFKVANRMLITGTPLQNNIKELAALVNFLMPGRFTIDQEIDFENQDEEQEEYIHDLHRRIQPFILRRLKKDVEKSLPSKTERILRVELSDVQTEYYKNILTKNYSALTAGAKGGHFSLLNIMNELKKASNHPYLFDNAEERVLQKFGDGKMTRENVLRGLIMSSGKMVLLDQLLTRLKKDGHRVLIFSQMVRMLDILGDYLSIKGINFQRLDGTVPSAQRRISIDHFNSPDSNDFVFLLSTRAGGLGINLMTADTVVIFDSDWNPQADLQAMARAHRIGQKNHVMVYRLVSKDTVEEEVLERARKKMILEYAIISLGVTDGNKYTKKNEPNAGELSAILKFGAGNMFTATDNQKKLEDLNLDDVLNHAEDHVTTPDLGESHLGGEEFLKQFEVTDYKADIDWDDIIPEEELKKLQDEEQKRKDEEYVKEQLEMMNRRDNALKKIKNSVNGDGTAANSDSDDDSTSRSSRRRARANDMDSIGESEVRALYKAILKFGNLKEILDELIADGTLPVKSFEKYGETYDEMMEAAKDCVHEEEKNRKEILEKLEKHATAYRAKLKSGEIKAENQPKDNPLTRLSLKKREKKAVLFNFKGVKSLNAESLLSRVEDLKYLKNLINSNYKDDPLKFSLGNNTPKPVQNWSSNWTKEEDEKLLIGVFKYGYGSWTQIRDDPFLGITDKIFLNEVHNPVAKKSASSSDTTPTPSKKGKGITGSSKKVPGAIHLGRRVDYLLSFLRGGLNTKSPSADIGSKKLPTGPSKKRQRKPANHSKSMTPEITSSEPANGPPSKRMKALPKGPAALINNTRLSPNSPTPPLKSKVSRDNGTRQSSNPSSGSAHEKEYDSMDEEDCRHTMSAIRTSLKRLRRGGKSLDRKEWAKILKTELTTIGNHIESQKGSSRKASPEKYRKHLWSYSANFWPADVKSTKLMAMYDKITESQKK

N/A = experiment: Trypanosoma cruzi proteasome luciferase counter-screen; format: functional; conditions: 9.37 µM

Row | Compound | Percent Effect [1] [%] | Percent Effect [2] [%] | Percent Effect [3] [%] | Percent Effect [4] [%] | Percent Effect (Trypanosoma cruzi) [%] | Percent Effect [5] [%] | Percent Effect [6] | Percent Effect (Homo sapiens) [%] | Percent Effect [7] [%] | Percent Effect [8] [%] | Percent Effect [9] [%] | Percent Effect (N/A)
1 | N#Cc1ncn(CCC(=O)Nc2c(Cl)cccc2Cl)n1 | -1.01 | 2.74 | -1.08 | 6.16 | 1.59 | -24.8 | 19.6% | -3.99 | 11.5 | 21 | -3.19 | 
2 | CCOCCCn1c(NC(=O)c2scnc2C)nc2ccccc21 | -9.29 | -5.2 | -17.4 | 23.1 | 11.1 | 4.27 | 92.3% and 90% and 93.7% | 68.6 | 7.77 | 21.9 | 72.8 | 69.6% and 70.1%
3 | COc1cc(/C=C/c2ncc(C(=O)O)s2)cc(Cl)c1O | 3.12 | 13.9 | 50.5 | -3.01 | 0.923 | 4.95 | 99.9% and 99% and 99.8% | -2.51 | 4.17 | 15.2 | -33.3 | 92.6% and 91.5%
4 | CCS(=O)(=O)NC[C@]12COC[C@H]1CN(Cc1cccc(OC)c1)C2 | -2.67 | -2.7 | 2.37 | 5.65 | 6.16 | -4.14 | 7.93% | 11.7 | 0 | 5.13 | 14.6 | 
5 | CC(C)CN1CCCn2nc(CNC(=O)CCCc3cn[nH]c3)cc2C1 | -4.55 | 2.67 | 1.75 | 9.18 | 6.91 | -0.521 | 10.8% | 0.658 | 6.01 | 11.1 | -7.73 | 
6 | CCOc1ccc(C#N)cc1NCC(=O)Nc1cc(F)ccc1F | -4.77 | -12.7 | -7.04 | -0.166 | 4.63 | -29.7 | 3.19% | -7.08 | 7.39 | 24.1 | 18.3 | 
7 | O=S(=O)(Cc1ccccc1)N1CCCn2cnc(CN3CCCC3)c2C1 | -3.85 | 8 | 20.1 | -0.361 | -4.44 | -57.5 | 5.3% | -10 | 6.25 | -7.5 | -6.67 | 
8 | CCN1CCCN(C(=O)c2cnc(OC(C)C)c(Cl)c2)CC1 | -2.83 | -8.22 | 9.83 | -2.64 | -15.9 | -1.2 | 3.68% | 6.45 | 1.04 | -30.9 | 1.65 | 
9 | COc1ccc(CCNC(=O)NC2CCCC2)cc1OC | 0.159 | 8.11 | -0.309 | 3.69 | -1.16 | 3.33 | 13.3% | 6.13 | 5.82 | 9.76 | -3.01 | 
10 | Cc1nc(C)n(CC2CCCCN2CCCS(=O)(=O)N(C)C)n1 (centres undefined) | 4.38 | 16.2 | -12.4 | 5.89 | 2.7 | 3.33 | 11.9% | 4.05 | 4.76 | 7.32 | -0.511 | 
11 | O=C(NCc1ccco1)c1nn(C2CCS(=O)(=O)C2)c2c1CCCC2 (centres undefined) | -5.41 | 21.1 | 7.28 | 5.73 | 3.02 | -3.55 | 13.1% | 4.09 | 0 | 5.2 | -0.898 | 
12 | CNC(=O)c1cnc(/C=C/c2cc(OC)cc(OC)c2)s1 | -6.6 | -5.41 | -2.31 | 7.75 | -6.25 | 0.417 | 21.4% | 18.1 | 1.98 | -6.1 | -3.49 | 
13 | Fc1cc(CNCc2ccc3c(c2)CCO3)ccc1N1CCOCC1 | -0.571 | -8.11 | -9.24 | -2.02 | 0 | -2.86 | 6.38% | 2.17 | -2.65 | 0 | -3.66 | 
14 | COC(=O)C(c1cc(F)ccc1F)N(C)C(=O)c1cccnc1O (centres undefined) | -4.02 | 6.33 | 7.36 | -2.25 | -1.33 | 0.645 | 10.3% | -7.9 | 1.04 | 12.7 | -12.9 | 
15 | O=C([C@H]1COC[C@H]2CN(C3CCCC3)C[C@H]21)N1CCCCO1 | -1.86 | 0 | 2.27 | 5.11 | -0.579 | -51.4 | 2.39% | -22.5 | 0 | -5 | -3.46 | 
16 | Fc1ccc2c(c1)C(NCc1nnc3n1CCCCC3)CCCO2 (centres undefined) | -2.96 | 8.11 | -2.29 | 19.3 | 7.92 | 23.1 | -1.12% | 0.659 | 2.15 | 8.64 | -12.5 | 
17 | Cc1cc2c(=O)n3c(nc2s1)CCN(C(=O)c1ccncc1)CC3 | 0.412 | 1.35 | 20.6 | 7.55 | -4.74 | 3.02 | 9.98% | 0.756 | 2.15 | 6.49 | -4.17 | 
18 | COc1ncccc1NC(=O)NC1CCOc2ccccc21 (centres undefined) | -1.57 | 16.2 | -3.28 | 8.29 | 5.29 | -4.62 | 8.08% | 23.4 | 6.93 | 25.6 | -3.65 | 
19 | Cc1ccc(CNC(=O)CN2CCN(CC(O)C3CC3)CC2)cc1 (centres undefined) | -0.763 | 18.2 | -0.209 | -0.425 | 1.87 | 1.94 | 11.3% | 15.5 | 9.52 | 16.7 | 89.9 | 
20 | COc1nn(C)c2c1CCCN(C(=O)c1ccccc1)C2 | -4.93 | 2.7 | -0.442 | -2.98 | -1.76 | -1.25 | -1.27% | 3.41 | 4.95 | 1.22 | -2.72 | 
21 | Cc1ncc(CNC2CCCN(Cc3noc(C4CC4)n3)C2)s1 (centres undefined) | -0.948 | 10.5 | 2.18 | 8.33 | 3.01 | 2.3 | 10.2% | 8.96 | 7.35 | 19.5 | -8.72 | 
22 | O=c1oc(-c2cccs2)nn1CC(O)c1ccc(F)cc1 (centres undefined) | -3.82 | 0 | -2.3 | 3.88 | 3.41 | -1.04 | 13.9% | 18.7 | 6.01 | 18.5 | -5.35 | 
